Bioassay records deposited in PubChem by several laboratories.
PriA SSB inh: inhibitors of Klebsiella pneumoniae PriA binding to SSB C-terminal tail, primary screen, biochemical, AlphaScreen; AlphaScreen SSBct-PriA binding, biotinylated peptide; inhibition, % at 33 µM; 430,000 tested, 0.6% active; AID 1272365, 2023; in the data active = inhibition mostly above about 37%, no sharp cut-off; inactive = mostly below about 20%
Vc quorum ag-1: inducers of Vibrio cholerae quorum light production without autoinducers, primary screen, BH1578 luxS cqsA deficient, single point; V. cholerae BH1578 lux reporter, luminescence, 6 h; activation, % at 18.7 µM; 350,000 tested, 0.16% active; AID 588436, 2011; in the data active = activation mostly above about 9.7%, no sharp cut-off
SARS 3CLpro inh: SARS-CoV 3CLpro protease inhibitors, primary screen, biochemical, quenched FRET | inhibition, % at 6 µM | recombinant SARS-CoV 3CLpro, quenched FRET peptide cleavage | Replicase polyprotein 1ab (Severe acute respiratory syndrome coronavirus), P0C6X7 | 290,000 tested, 0.14% active; in the data active = inhibition above about 12%
TcdB GH inh: TcdB glycohydrolase inhibitors, primary screen, biochemical, single point, plate reader. Toxin B (Clostridioides difficile), P18177. TcdB glycohydrolase enzymatic assay. inhibition, % at 9.99 µM. 350,000 tested, 0.24% active. AID 652162, 2013; in the data active = inhibition above about 10%
Target sequence (P18177 whole entry, looked up): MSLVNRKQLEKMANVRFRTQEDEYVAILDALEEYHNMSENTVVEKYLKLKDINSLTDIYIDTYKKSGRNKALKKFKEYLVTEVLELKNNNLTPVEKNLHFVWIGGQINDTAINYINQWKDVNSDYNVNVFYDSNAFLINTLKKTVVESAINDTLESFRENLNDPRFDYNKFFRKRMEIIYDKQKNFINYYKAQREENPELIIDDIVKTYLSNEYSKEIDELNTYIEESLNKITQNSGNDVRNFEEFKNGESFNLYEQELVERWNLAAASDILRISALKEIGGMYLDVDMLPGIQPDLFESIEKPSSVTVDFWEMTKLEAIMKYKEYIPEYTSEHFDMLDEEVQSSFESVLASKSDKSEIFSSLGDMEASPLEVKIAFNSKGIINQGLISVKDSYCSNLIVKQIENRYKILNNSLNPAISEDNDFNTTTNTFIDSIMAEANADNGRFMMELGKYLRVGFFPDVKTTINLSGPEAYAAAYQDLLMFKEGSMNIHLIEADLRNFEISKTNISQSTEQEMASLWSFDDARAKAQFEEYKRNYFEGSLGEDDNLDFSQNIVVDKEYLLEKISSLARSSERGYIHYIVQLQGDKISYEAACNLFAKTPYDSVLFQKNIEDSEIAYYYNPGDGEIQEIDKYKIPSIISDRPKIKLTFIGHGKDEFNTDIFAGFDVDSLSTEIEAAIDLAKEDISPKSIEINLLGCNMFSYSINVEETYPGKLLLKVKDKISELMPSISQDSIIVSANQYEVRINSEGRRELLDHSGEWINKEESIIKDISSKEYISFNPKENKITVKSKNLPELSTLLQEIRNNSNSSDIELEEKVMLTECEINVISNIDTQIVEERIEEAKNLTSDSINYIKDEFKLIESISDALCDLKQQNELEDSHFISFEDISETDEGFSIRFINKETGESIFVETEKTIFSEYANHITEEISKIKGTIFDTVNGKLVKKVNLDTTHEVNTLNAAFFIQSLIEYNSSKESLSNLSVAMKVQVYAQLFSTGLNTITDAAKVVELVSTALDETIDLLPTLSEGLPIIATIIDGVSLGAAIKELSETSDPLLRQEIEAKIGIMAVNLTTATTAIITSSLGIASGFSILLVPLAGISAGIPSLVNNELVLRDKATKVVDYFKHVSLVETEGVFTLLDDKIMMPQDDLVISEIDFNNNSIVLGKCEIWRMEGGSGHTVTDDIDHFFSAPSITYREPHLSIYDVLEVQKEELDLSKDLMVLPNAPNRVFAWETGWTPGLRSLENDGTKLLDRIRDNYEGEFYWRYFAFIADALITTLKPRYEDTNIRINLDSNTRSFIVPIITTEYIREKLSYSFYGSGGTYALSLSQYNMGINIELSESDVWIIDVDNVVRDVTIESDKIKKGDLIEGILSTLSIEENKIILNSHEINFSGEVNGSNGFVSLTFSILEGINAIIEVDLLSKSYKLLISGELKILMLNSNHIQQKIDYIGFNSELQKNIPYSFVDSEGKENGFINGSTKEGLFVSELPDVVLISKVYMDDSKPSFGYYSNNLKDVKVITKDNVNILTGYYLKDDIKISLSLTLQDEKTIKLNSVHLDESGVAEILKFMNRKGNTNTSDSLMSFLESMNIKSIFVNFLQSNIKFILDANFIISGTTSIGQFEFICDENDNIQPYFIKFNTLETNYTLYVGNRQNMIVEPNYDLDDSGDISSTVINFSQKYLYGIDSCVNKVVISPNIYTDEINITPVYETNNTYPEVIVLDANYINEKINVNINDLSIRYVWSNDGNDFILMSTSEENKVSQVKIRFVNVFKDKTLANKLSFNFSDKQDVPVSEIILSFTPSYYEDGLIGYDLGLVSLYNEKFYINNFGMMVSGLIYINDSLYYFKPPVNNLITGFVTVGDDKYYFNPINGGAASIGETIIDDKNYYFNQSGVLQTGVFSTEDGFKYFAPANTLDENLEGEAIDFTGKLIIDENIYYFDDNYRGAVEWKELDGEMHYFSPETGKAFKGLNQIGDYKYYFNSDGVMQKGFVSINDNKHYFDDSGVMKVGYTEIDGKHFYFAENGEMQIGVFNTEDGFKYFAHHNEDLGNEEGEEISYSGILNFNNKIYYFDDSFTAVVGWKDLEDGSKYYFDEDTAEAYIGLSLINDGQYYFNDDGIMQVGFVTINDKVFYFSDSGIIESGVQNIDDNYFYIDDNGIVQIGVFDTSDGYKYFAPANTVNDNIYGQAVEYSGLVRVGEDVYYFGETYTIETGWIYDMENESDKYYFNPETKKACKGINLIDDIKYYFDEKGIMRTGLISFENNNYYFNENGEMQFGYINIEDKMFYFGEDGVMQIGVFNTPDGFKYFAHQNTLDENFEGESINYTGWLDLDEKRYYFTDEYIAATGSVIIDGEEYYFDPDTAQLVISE
CCHF vOTU inh: CCHFV vOTU protease inhibitors, primary screen, biochemical, Pep-AMC substrate, fluorescence; Crimean-Congo hemorrhagic fever virus L polyprotein viral ovarian tumor (vOTU) protease …; inhibition, % at 11.5 µM; 370,000 tested, 0.55% active; AID 651958, 2012; in the data active = inhibition above about 30%
DUSP3 inh: VHR1 phosphatase inhibitors, primary screen, biochemical, absorbance, uHTS; Dual specificity protein phosphatase 3 (Homo sapiens), P51452; recombinant VHR phosphatase, pNPP absorbance; inhibition, % at 13.3 µM; 290,000 tested, 0.52% active; AID 1654, 2009; in the data active = inhibition above about 50%
Vc quorum ag-2: V. cholerae lux activation without autoinducers – BH1578 luxS cqsA deficient, cherry-pick, plate reader, dose response; 620 tested, under 10 active; shares compounds with Vc quorum ag-1; V. cholerae BH1578 lux reporter, luminescence, 6 h; activation, % at 50 µM; call rule not given here
HeLa tox: HeLa cell cytotoxicity, dose response, cytotoxicity control, 24 h, dry powder; shares compounds with Vc quorum ag-1; HeLa viability, CellTiter-Glo ATP luminescence; activity change, negative = cytotoxicity, % at 35 µM; 25 tested, under 10 active;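 active = signal drop with fitted half-maximal concentration at or below twice the highest valid dose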
A number is an active result; – = inactive; · = no result given; + = active, no number. Only some compounds are listed: those with a hit (about 1.3% of all), similar ones and a draw of the others.

SMILES	PriA SSB inh	Vc quorum ag-1	SARS 3CLpro inh	TcdB GH inh	CCHF vOTU inh	DUSP3 inh	Vc quorum ag-2	others
Cc1ccc(OCCNC(=O)c2ccco2)cc1C	–	+	–	·	–	–	–
CCOC(=O)C1CCCN(C(=O)c2cc3c(OC)c(OC)c(OC)cc3[nH]2)C1 (stereo unspecified)	–	17	–	–	–	–	–
Cc1ccc(NC(=O)Cn2c(=O)n(CCCCC(=O)NC(C)C)c(=O)c3ccccc32)cc1C	–	·	·	·	·	·	·
CCOc1ccc(CNC(=O)Cn2c(=O)c3cccn3c3ccccc32)cc1	–	25	–	–	–	–	–
CCOC(=O)C1CCN(S(=O)(=O)CCCOc2cccc3c2OC(C)(C)C3)CC1	–	·	·	·	·	·	·
Cc1nc(NS(=O)(=O)c2ccccc2)sc1C(=O)NCc1ccc2c(c1)OCO2	–	·	·	·	·	·	·
COc1ccc(-n2c(COc3ccccc3)nnc2SCc2ccc(C#N)cc2)cc1	–	–	–	·	–	–	–
COc1ccccc1NS(=O)(=O)c1cccc(C(=O)NN=Cc2ccc(C)o2)c1	–	·	·	·	·	·	·
O=[N+]([O-])c1ccc2nc(-c3ccc(Cl)cc3)[nH]c2c1	–	–	–	–	–	–	·
Cc1nnc(SCC(=O)NCc2ccco2)n1-c1ccccc1	–	·	–	·	–	–	·
COC(=O)[C@@]12C[C@@H](CC(=O)NCc3ccccc3)C(=O)N(Cc3ccco3)C1=CCC(C)(C)C2	·	·	·	–	–	·	·
O=C(O)CN1CCN(Cc2ccc(F)cc2Cl)C1=O	–	–	–	·	–	–	–
O=C(CN1CCN(Cc2ccc(F)cc2Cl)C1=O)NCCc1ccccc1	–	–	–	–	–	–	·
C=C(C)CSc1nc(C)cc(=O)[nH]1	–	·	·	·	·	·	·
Cc1cc2c(ncn2C)c(NS(=O)(=O)c2cc(Cl)ccc2Cl)c1C	–	17	–	·	–	–	–
CN(CC(=O)Nc1c(Cl)cccc1Cl)C(=O)c1n[nH]c2ccccc12	–	–	·	–	–	·	–
CN(Cc1nc2ccccc2n1C)C(=O)c1ccco1	–	–	–	–	–	–	–
Cc1ccc(C)c(C(=O)CN2C(=O)NC3(CCCCCC3)C2=O)c1	–	–	·	–	–	·	–
Cc1cccc(-c2noc(CN(C(=O)C34CC5CC(CC(C5)C3)C4)C(C)C)n2)c1	–	18	–	·	–	–	–
CCN(CC)c1ccc(/C=C/c2cccc[n+]2C)c(OC)c1	–	–	–	–	–	–	·
CCOc1ccccc1NC(=O)Cn1c(C)cc(C)c(S(=O)(=O)c2ccccc2)c1=O	–	·	·	·	·	·	·
Cc1ccc(OCCNC(=O)c2cccc(C)c2)cc1	–	+	–	–	–	–	–	HeLa tox=–
COCCCNC(=O)c1ccc2c(=O)n(C3CCCC3)c(=S)[nH]c2c1	–	–	–	·	–	–	–
CN1C=CC=C/C1=C(\C#N)c1nc2ccccc2[nH]1	–	–	–	·	–	–	·
COC(=O)c1ccc(C2C(C(C)=O)=C(O)C(=O)N2CCO)cc1 (stereo unspecified)	–	17	–	·	–	–	–
SMILES	PriA SSB inh	Vc quorum ag-1	SARS 3CLpro inh	TcdB GH inh	CCHF vOTU inh	DUSP3 inh	Vc quorum ag-2	others
Cc1cc(Cl)ccc1OCC(=O)NCCOC(=O)Nc1sc(=S)n(C)c1C	–	–	–	–	–	–	·
CS(=O)(=O)NNC(=O)c1sccc1OCc1ncc(C(F)(F)F)cc1Cl	–	–	–	–	–	–	–
NC(=O)c1ccc[n+](CC(=O)c2ccc(NC(=O)c3ccccc3)cc2)c1	–	–	–	–	–	–	·
Cc1cc2nnc(SCC(=O)Nc3cc(Cl)ccc3Cl)n2c2ccccc12	–	·	·	·	·	·	·
O=C(Oc1nsnc1N1CCCCC1)N1CCOCC1	–	–	–	·	–	–	–
Cc1ccc(=O)n(CC(=O)N2CCN(c3ccc(F)cc3)CC2)n1	–	·	·	·	·	·	·
CCn1cc(C(=O)NC2CCCCC2C)c(=O)c2ccc(C)nc21 (stereo unspecified)	–	30	–	·	–	–	–
Cc1ccc(CN(C(=O)N2CCN(C)CC2)S(=O)(=O)c2ccc(C)cc2)cc1	–	–	·	–	–	·	·
CCc1cc(C(=O)c2ccccc2OC)c(N)s1	–	–	–	·	–	–	–
CCOC(=O)Cc1c(C)[nH]c(=S)[nH]c1=O	–	17	–	·	–	–	–
O=C(NC(NC(=S)Nc1cccc(C(=O)O)c1)C(Cl)(Cl)Cl)OCc1ccccc1 (stereo unspecified)	–	–	–	–	–	–	·
COc1cccc(CN(C)C(=O)CSC(C)C(=O)Nc2cc(C)on2)c1OC (stereo unspecified)	–	–	·	–	–	·	–
CCOc1ccc(CNC(=O)c2ccco2)cc1	–	60	–	–	–	–	–
COc1ccc(Cl)cc1S(=O)(=O)N1CCN(c2ccc(-c3ccco3)nn2)CC1	–	·	·	·	·	·	·
O=C(NCCOc1ccc(Cl)cc1)c1ccco1	–	425	–	–	–	–	–
CSc1ccccc1C(=O)N1CCCCC1c1cc(C(N)=O)n[nH]1 (stereo unspecified)	–	·	·	·	·	·	·
Cc1nc2ncnn2c(C)c1Cc1c(Cl)cccc1Cl	–	94	–	·	–	–	–
Cc1cccc(NC(=O)CSc2nc(=O)n(CCN3CCOCC3)c3c2CCCC3)c1C	–	–	·	–	–	·	–
CCc1ccc(OCCNC(=O)c2ccco2)cc1	–	·	–	–	–	–	–
Cn1cnc(S(=O)(=O)Nc2ccccc2-c2csc(-c3ccccc3F)n2)c1	–	·	·	·	·	·	·
CC(=O)N1CCC(=O)N(C(C)C)c2ccccc21	–	25	–	·	–	–	–
Cc1ccccc1OCC(=O)OCC(=O)N1CCCc2ccccc21	–	–	·	–	–	·	–
CCCCn1c(NC(=O)c2ccccc2Cl)c(C#N)c2nc3ccccc3nc21	–	–	–	·	–	–	·
CC(C)(C)OC(=O)CN(c1ccc2c(c1)OCCO2)S(=O)(=O)c1ccc2nncn2c1	–	·	·	·	·	·	·
O=c1c2ccccc2nnn1CSc1nnc(-c2cccnc2)n1-c1ccccc1F	–	–	–	·	–	–	–
SMILES	PriA SSB inh	Vc quorum ag-1	SARS 3CLpro inh	TcdB GH inh	CCHF vOTU inh	DUSP3 inh	Vc quorum ag-2	others
Nc1ccc2nc(CCCCCCc3nc4ccc(N)cc4[nH]3)[nH]c2c1	–	–	–	–	–	–	·
CCOc1ccccc1N(CC(=O)Nc1ccc2c(c1)OCCO2)S(C)(=O)=O	–	–	–	·	–	–	–
N#Cc1cccnc1OC1CCN(C(=O)c2ccco2)CC1	–	·	·	·	·	·	·
O=C(Nc1cccc(-c2ccc(N3CCOCC3)nn2)c1)c1ccccc1Cl	–	–	·	–	–	·	–
Cc1ncc(S(=O)(=O)c2ccccc2)c(-c2ccc(Cl)cc2Cl)n1	–	17	–	·	–	–	–
O=C(NCc1ccccn1)c1ccc(CS(=O)(=O)Cc2ccc(Cl)cc2)o1	–	15	–	·	–	–	–
